“And” between values parts separate entries of the source, which are not always exact repeats. Equal entries are not always repeated. The panel holds about 83,000 compounds, 20% with a hit somewhere; the sample as a whole holds those more often.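 Results are percent growth after 48 hours of single-concentration exposure. 100 means growth as in untreated cells, lower positive values show inhibition; negative values down to -100 show cell death.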 The source made the active and inactive calls. The calls were made as follows: active = growth percent below 10; inactive = the rest.
tested on: HL-60(TB) leukemia; assay: NCI-60 one-dose screen, 48 h (100 = growth as untreated, 0 = no growth, -100 = all killed); settings: 10 µM unless noted

| Structure (SMILES) | growth |
| --- | --- |
| CCCCCC(/C=N\NC(=S)N/N=C/C(=C/c1ccccc1)CCCCC)=C\c1ccccc1 | 68.8% (inactive) |
| COc1ccc(OC)c(NCC(=O)n2nc(/C=C\c3ccc(O)c(OC)c3)cc2/C=C\c2ccc(O)c(OC)c2)c1 | -8.64% (active) |
| CC(C)(C)n1cc(-c2ccnc(NCCCNS(=O)(=O)c3ccccc3)c2)c(-c2ccccc2)n1 | 38.5% (inactive) |
| Nc1nc(N)nc(N2CCCCC2)n1 | 97.9% (inactive) |
| Cc1ccc2c(c1)sc(-c1ccc(N(C)C)cc1)[n+]2C | -45.4% (active) |
| Cc1ccc(N(CC2=NCCN2)c2cccc(O)c2)cc1 | 105% (inactive) |
| CC(C)(C)n1cc(-c2ccnc(NCCNS(=O)(=O)c3ccc(C(F)(F)F)cc3)c2)c(-c2cccc(O)c2)n1 | 29.3% (inactive) |
| CN(C)CCNc1nc2ccccc2c2c(=O)c3cc(F)ccc3sc12 | 38.1% (inactive) |
| COP(=O)(OC)C(C)(C)CC(=O)CC(C#N)(C#N)C(C#N)C#N | 103% (inactive) |
| COc1ccc(C(O)c2ccccc2)cc1 (configuration not stated) | 102% (inactive) |
| C[N+](C)=c1ccc2nc3c(cc(Nc4ccccc4)c4ccccc43)oc-2c1 | 25.8% (inactive) |
| NC1CCC(Nc2nc(NCc3ccc(-c4cccs4)nc3)c3ncn(C4CCCC4)c3n2)CC1 (configuration not stated) | -29.7% (active) |
| COc1cccc(Nc2nc(NCCO)c3ccccc3n2)c1 | 61.4% (inactive) |
| CC1(O)CC(c2nc(-c3ccc4ccc(-c5ccccc5)nc4c3)c3c(N)nccn23)C1 (configuration not stated) | 17.5% (inactive) |
| Nc1nc2c([nH]1)c1[nH]c3ccccc3c1c1[nH]c3ccccc3c21 | 25.5% (inactive) |
| O=C(Nc1cccc(-n2cc(-c3ccncc3)c(-c3ccc(O)c(Cl)c3)n2)c1)Nc1ccc(Cl)c(Cl)c1 | -13.2% (active) |
| C=C(C)[C@@H]1CC[C@@]2(C(=O)O)CC[C@]3(C)C(CCC4[C@@]5(C)CCC(OS(=O)(=O)c6ccccc6)C(C)(C)C5CC[C@]43C)C12 (some centres not stated) | 21.4% (inactive) |
| Clc1cccc(-c2cc(-c3ccc4c(c3)OCCO4)[nH]n2)c1 | 15.2% [25 µM] (inactive) |
| CCOC(=O)C1C(=O)C=C(c2ccc(OC)cc2)CC1c1sc(N(C)Cc2ccccc2)nc1Cl (configuration not stated) | 83% (inactive) |

| Structure (SMILES) | growth |
| --- | --- |
| O=C(/C(=C/c1ccc([N+](=O)[O-])cc1)SCc1ccc(F)cc1)c1ccc(Cl)cc1 | 64.2% (inactive) |
| COc1ccc(CN2c3ccccc3Sc3ccccc32)cc1O | 21.1% (inactive) |
| O=P(O)(O)OC1C(OP(=O)(O)O)C(OP(=O)(O)O)C(OP(=O)(O)O)C(OP(=O)(O)O)C1OP(=O)(O)O.[Cu+2] (configuration not stated) | 92.6% (inactive) |
| O=C(Cn1c(C(=O)c2ccccc2)nc2ccccc21)c1ccc(F)cc1 | 17.4% (inactive) |
| CN(C)CCCn1c(=O)c2ccccc2c2ccccc21 | 63.4% (inactive) |
| O=[N+]([O-])c1ccc(Cl)c(S(=O)(=O)O)c1 | 96.4% (inactive) |
| c1ccc2cc(C[n+]3ccn(Cc4ccc5ccccc5n4)c3)ccc2c1 | -42.3% (active) and -25.4% (active) |
| O=C(/C=C/c1cccc(O)c1)c1cccc(-n2cc(-c3ccccc3)[nH]c2=O)c1 | 42.1% (inactive) |
| CN1CCN(c2ccc3nc(-c4c(N)c5c(F)cccc5[nH]c4=O)[nH]c3c2)CC1 | 12.9% (inactive) and 3.6% (active) |
| Cc1nc2cncc(C#Cc3cncc(C(=O)Nc4ccc(CN5CCN(C)CC5)c(C(F)(F)F)c4)c3)c2nc1C | -8.15% (active) |
| C[N+]1(CCCCC[N+]2(C)CCCC2)CCCC1 | 110% (inactive) |
| CCN(CC)CCOc1ccc2c(c1)C(=O)c1cc(OCCN(CC)CC)ccc1-2 | 94.2% (inactive) and 36.5% (inactive) |
| CCCCCN(CCCCC)CC(O)c1cc2c(c3ccccc13)CCCC2 (configuration not stated) | 18.6% (inactive) and 58.1% (inactive) |
| O=[N+]([O-])c1ccc(NS(=O)(=O)c2ccccc2)c2ccccc12 | 21.2% (inactive) |
| COc1ccc([C@H]2[C@@H](F)C(=O)N2c2cc(OC)c(OC)c(OC)c2)cc1F | -14.7% (active) |
| CCc1cc2c(c3ccc(C(=O)CBr)cc13)CCCC2 | 97.7% (inactive) |
| Cc1cc(C(=O)O)c(C)cc1C(=O)O | 113% (inactive) |
| COc1cc(-c2n/c(=C\c3c(O)[nH]c4ccc(Cl)cc34)cc3c2=Nc2ccccc2-3)ccc1F | 96.6% (inactive) |

Reference: PubChem BioAssay (NCI)
